Reference: PubChem BioAssay AID743383 (National Center for Advancing Translational Sciences (NCATS), 2014)
Active and inactive are the calls of the source. Calls follow the shape of the full dose curve.

These molecules were tested against Phosphatidylinositol 5-phosphate 4-kinase type-2 alpha (Homo sapiens) (UniProt P48426) (assay: qHTS for Inhibitors of PI5P4K: PI5P4K-alpha 32P-ATP TLC Secondary Assay for Probe SAR). Settings: recombinant PI5P4K-alpha, 32P-ATP TLC PI(4,5)P2 formation.
Chain of Phosphatidylinositol 5-phosphate 4-kinase type-2 alpha (Homo sapiens) (P48426 whole entry, looked up, canonical isoform): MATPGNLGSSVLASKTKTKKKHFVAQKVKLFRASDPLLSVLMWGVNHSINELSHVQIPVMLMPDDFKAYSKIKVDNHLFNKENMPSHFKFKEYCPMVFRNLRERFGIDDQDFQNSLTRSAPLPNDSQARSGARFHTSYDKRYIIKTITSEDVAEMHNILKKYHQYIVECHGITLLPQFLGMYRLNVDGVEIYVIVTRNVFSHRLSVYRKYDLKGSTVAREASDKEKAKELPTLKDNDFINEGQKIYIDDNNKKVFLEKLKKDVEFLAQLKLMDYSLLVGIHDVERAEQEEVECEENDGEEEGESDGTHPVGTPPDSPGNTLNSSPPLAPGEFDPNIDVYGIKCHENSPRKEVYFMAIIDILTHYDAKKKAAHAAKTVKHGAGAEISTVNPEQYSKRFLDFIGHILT
Source text: In addition to finding PI5P, we discovered the type II phosphatidylinositol 5-phosphate 4-kinase (PI5P4K) family (alpha, beta, gamma isoforms) that catalyze the conversion of PI5P to PI(4,5)P2. Alternatively, PI(4,5)P2 can also be synthesized through phosphatidylinositol-4-phosphate (PI4P) by the type I phosphatidylinositol 4-phosphate 5-kinases (PI4P5K). These PI5P4K enzymes therefore represent one way by which cells can regulate endogenous PI5P levels and play important roles in insulin signaling and in stress responses. […] A qHTS PI5P4K-alpha ADP-Glo assay was developed to identify specific modulators of human PI5P4K, phosphatidylinositol-5-phosphate 4-kinase (Type II PIPK). To confirm that the active compounds and their analogs were true and selective inhibitors, a secondary Thin-layer Chromatography (TLC) assay against recombinant PI5P4K-alpha, PI4P5K-alpha or PI5P4K-beta that utilize a radioactively labeled ATP were developed. The data herein are the result of the PI5P4Kalpha TLC assay. […]
The kinase reaction was carried out in a total of 50 microL of kinase buffer (50 mM HEPES pH 7.4 and 10 mM MgCl2) containing 20 microM of the lipids that were suspended by sonication. […] The radiolabeled product, PI(4,5)P2, was quantified with a phosphorimager (Molecular Dynamics, STORM840, GE Healthcare, Waukesha, WI, USA).
O=C1Nc2ccc(C(=O)c3ccco3)cc2/C1=C/c1cc(Cl)c(O)c(Cl)c1 was tested, and the Potency was 18 nM (active).
